Experimental data published in PubChem BioAssay (NCATS).
“And” between values parts separate entries of the source, which are not always exact repeats. Identical values can stand only once. Results filed as inconclusive are left out. A call without a number means that no potency is given here. The source made the active and inactive calls. Unless noted, the call rests on the fitted dose curve; in most records, active means well fitted curve in the direction sought with a large enough effect; inconclusive means small, poorly fitted or top-dose-only effect, or another doubt; inactive means no such curve, though single readings can be large; an effect the other way counts as inactive or inconclusive.

Tests used:
[1] = Cell Viability - LYMP2-020 (AID 986); settings: series mostly up to 92.2 µM; further: nearly all actives have a fitted effect of over 55% in size; further: potency means the concentration at half of the fitted maximal effect
How it was run: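 qHTS, 2500 cells/well; 5 hr then 24 hr compound exposure, 37 C; CellTiter-Glo luminescence after 30 min RT; ATP decrease taken as cytotoxicity; AC50 via Hill equation; tetraoctylammonium bromide positive control.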

[2] = Cell Viability - LYMP2-022 (AID 987); settings: LYMP2-022 lymphoblastoid cell viability; series mostly up to 92.2 µM; further: nearly all actives have a fitted effect of over 55% in size
How it was run: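 Luminescent ATP read-out (CellTiter-Glo, 30 min, RT) after 24 hr, 37 C compound exposure of 2500 human lymphoblastoid cells/well in complete medium. Cytotoxicity taken as concentration-dependent ATP loss; AC50 from standard Hill equation.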

[3] = Cell Viability - LYMP2-024 (AID 988); settings: LYMP2-024 lymphoblastoid cell viability; series mostly up to 92.2 µM; further: nearly all actives have a fitted effect of over 60% in size; further: potency means the concentration at half of the fitted maximal effect
How it was run: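 ATP-based luminescence (CellTiter-Glo, 30 min RT) after 24 h compound exposure at 37 C of 2500 lymphoblastoid cells/well; decrease in ATP taken as cytotoxicity. qHTS concentration-response fitted to standard Hill equation for AC50.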

[4] = Cell Viability - LYMP2-026 (AID 989); settings: LYMP2-026 lymphoblastoid cell viability, qHTS; series mostly up to 92.2 µM; further: nearly all actives have a fitted effect of over 50% in size
How it was run: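 qHTS cytotoxicity: 2500 cells/well, 5 hr 37 C, compound 24 hr 37 C, CellTiter-Glo 30 min RT, luminescence. Tetraoctylammonium bromide positive control. AC50 via standard Hill fit.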

[5] = Cell Viability - LYMP1-002 - Assay at 24 hr (AID 993); settings: LYMP1-002 lymphoblastoid cells viability; series mostly up to 92.2 µM
How it was run: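 CellTiter-Glo luminescence (intracellular ATP) after 24 h compound exposure, 37 C, in LYMP1-002 human lymphoblastoid cells; decreased ATP taken as cytotoxicity. AC50 from standard Hill fit of concentration-response curves.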

[6] = Cell Viability - LYMP1-002 - Assay at 40 hr (AID 994); settings: LYMP1-002 lymphoblastoid cell viability; series mostly up to 92.2 µM; further: nearly all actives have a fitted effect of over 60% in size; further: potency means the concentration at half of the fitted maximal effect
How it was run: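 qHTS cytotoxicity; 2500 cells/well, 5 hr 37 C settle, compound 40 hr 37 C. CellTiter-Glo, 30 min RT, luminescence (ATP). Concentration-response, Hill fit → AC50. Pos. ctrl tetraoctylammonium bromide.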

[7] = molecular target: Alpha-galactosidase A (Homo sapiens) (UniProt P06280); assay: Counterscreen for Glucocerebrosidase Inhibitors: qHTS Assay for Human alpha-Galactosidase at pH 4.5 (AID 992); settings: purified enzyme, fluorogenic substrate; series mostly up to 76.9 µM
How it was run: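 Fluorogenic 1536-well qHTS at pH 4.5 (citrate, Tween-20): 2 nM enzyme, 80 uM 4-MU-alpha-galactoside, 20 min room temperature, NaOH/glycine stop. Titration 0.7 nM to 77 uM, data normalized to no-enzyme and full-activity controls, Hill-fitted AC50.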

[8] = molecular target: alpha-glucosidase (Oryza sativa, rice) (UniProt Q653V4); assay: Counterscreen for Glucocerebrosidase Inhibitors: qHTS Assay for Rice alpha-Glucosidase at pH 5.0 (AID 997); settings: rice alpha-glucosidase enzyme activity; series mostly up to 76.9 µM
How it was run: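 Endpoint fluorogenic assay at pH 5.0: compounds (0.7 nM to 77 uM) titrated against 4 nM rice enzyme and 400 uM 4-MU-alpha-glucoside for 20 min at room temperature; NaOH/glycine stop, read ex 365/em 440 nm, Hill-fitted AC50.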

[9] = qHTS Assay for Lipid Storage Modulators (AID 1519; calls by dose curve); settings: Drosophila S3 cells, BODIPY lipid droplet/cell ratio, laser cytometry, cells loaded with oleic acid
How it was run: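 Cells seeded at 5,000 per well were treated with compounds over a concentration series and loaded with oleic acid (400 uM, as added). Lipid droplet fluorescence (488 nm excitation, 500-530 nm channel) was read by laser-scanning cytometry and normalized to 20 uM Triacsin C.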

[10] = molecular target: DNA repair nuclease/redox regulator APEX1 (Homo sapiens) (UniProt P27695); assay: qHTS Validation Assay for Inhibitors of the Human Apurinic/apyrimidinic Endonuclease 1 (APE1) (AID 1705;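 further: TAMRA fluorescence gain over two minutes as APE1 cuts a quenched THF abasic duplex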); settings: purified APE1 endonuclease activity, fluorescence, titration; series mostly up to 57.1 µM
How it was run: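 Human APE1 was preincubated with compound for 15 min at room temperature, then 50 nM (final) THF-abasic double-stranded DNA substrate bearing 5'-TAMRA and 3'-BHQ-2 was added. Incision-driven fluorescence rise (ex 525/em 598 nm) was read kinetically.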

[11] = Counterscreen for APE1 Inhibitors: Fluorescent Dye Displacement Validation Assay (AID 1707); settings: fluorescent dye displacement from DNA; series mostly up to 57.1 µM
How it was run: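 Counterscreen flags promiscuous DNA binders: compounds displacing ThO from duplex DNA (abasic THF site, 50 nM) reduce 540 nm emission (480 nm excitation). ThO 250 nM final; Tris-HCl pH 7.5 with NaCl, MgCl2 and Tween-20.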

[12] = qHTS for differential inhibitors of proliferation of Plasmodium falciparum line 7G8 (AID 1815); settings: Plasmodium falciparum 7G8 proliferation inhibition; series mostly up to 28.7 µM;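 further: parasite growth measured after three days of incubation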
[13] = qHTS for differential inhibitors of proliferation of Plasmodium falciparum line 3D7 (AID 1876); further: potency means the concentration at half of the fitted maximal effect; settings: P. falciparum 3D7 proliferation inhibition; series mostly up to 28.7 µM
[14] = qHTS for differential inhibitors of proliferation of Plasmodium falciparum line Dd2 (AID 1882); settings: series mostly up to 28.7 µM;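 further: compound exposure of 72 h on infected erythrocytes; nearly all actives have a fitted effect of over 65% in size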
How it was run: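 RBC culture, 0.3% parasitemia / 2.5% Hct final; cpd added by pin tool in DMSO; 72 h, 37 C, 5% CO2; lysis buffer + SYBR Green I, o/n RT dark; FI 485/535; norm. to artemisinin 0.29 uM and DMSO.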

[15] = qHTS for differential inhibitors of proliferation of Plasmodium falciparum line W2 (AID 1883); settings: Plasmodium falciparum W2 proliferation inhibition;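 further: potency means the concentration at half of the fitted maximal effect; parasites grown with compound for 72 h before lysis and staining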
[16] = qHTS for differential inhibitors of proliferation of Plasmodium falciparum line HB3 (AID 1886); settings: Potency: Plasmodium falciparum HB3 proliferation inhibition; series mostly up to 28.7 µM;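 further: potency means the concentration at half of the fitted maximal effect; parasites grown with compound for 72 h before SYBR Green readout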
[17] = measured here: cell count channel max response
[18] = measured here: lipid channel max response

Chain of Alpha-galactosidase A (Homo sapiens) (P06280 whole entry, looked up): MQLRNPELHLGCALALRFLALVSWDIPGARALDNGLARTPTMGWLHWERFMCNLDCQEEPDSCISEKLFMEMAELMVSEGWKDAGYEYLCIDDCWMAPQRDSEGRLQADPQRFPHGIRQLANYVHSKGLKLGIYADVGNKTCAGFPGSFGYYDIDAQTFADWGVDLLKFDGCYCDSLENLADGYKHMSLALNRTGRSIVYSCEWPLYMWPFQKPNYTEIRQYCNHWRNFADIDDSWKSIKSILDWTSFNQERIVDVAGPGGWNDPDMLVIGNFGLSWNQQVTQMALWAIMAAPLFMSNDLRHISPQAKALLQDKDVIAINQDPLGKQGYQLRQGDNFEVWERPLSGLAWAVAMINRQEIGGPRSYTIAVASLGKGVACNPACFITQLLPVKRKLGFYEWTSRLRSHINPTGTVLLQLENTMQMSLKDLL
Chain of DNA repair nuclease/redox regulator APEX1 (Homo sapiens) (P27695 whole entry, looked up): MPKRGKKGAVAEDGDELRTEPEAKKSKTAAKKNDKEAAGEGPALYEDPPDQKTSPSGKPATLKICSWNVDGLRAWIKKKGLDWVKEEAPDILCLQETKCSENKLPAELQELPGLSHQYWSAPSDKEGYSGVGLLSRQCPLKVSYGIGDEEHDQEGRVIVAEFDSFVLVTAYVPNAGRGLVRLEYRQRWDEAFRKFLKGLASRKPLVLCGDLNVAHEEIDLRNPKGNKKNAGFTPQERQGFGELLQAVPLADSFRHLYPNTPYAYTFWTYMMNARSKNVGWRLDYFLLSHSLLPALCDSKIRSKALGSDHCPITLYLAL

OC[C@H]1O[C@@H]2O[C@H]3[C@H](O)[C@@H](O)[C@@H](O[C@H]4[C@H](O)[C@@H](O)[C@@H](O[C@H]5[C@H](O)[C@@H](O)[C@@H](O[C@H]6[C@H](O)[C@@H](O)[C@@H](O[C@H]7[C@H](O)[C@@H](O)[C@@H](O[C@H]8[C@H](O)[C@@H](O)[C@@H](O[C@H]1[C@H](O)[C@H]2O)O[C@@H]8CO)O[C@@H]7CO)O[C@@H]6CO)O[C@@H]5CO)O[C@@H]4CO)O[C@@H]3CO
Potency [1]: inactive
outcome [2]: inactive
Potency [3]: inactive
outcome [4]: inactive
outcome [5]: inactive
Potency [6]: inactive

CN1CCC[C@@H]1CCO[C@](C)(c1ccccc1)c1ccc(Cl)cc1
outcome [7]: inactive
outcome [8]: inactive
activity change, negative = inhibition ([9]; at 25.7 µM (top of the series)): -6.95% (inactive)
max response [9, 17]: -6.75%
max response [9, 18]: -13.1%

C[N+]1(C)CCC(=C(c2ccccc2)c2ccccc2)CC1
activity change, negative = inhibition ([9]; at 25.7 µM (top of the series)): 0.0072% (inactive)
max response [9, 17]: 2.33%
max response [9, 18]: 0.67%

NC(N)=NCc1cccc(I)c1
outcome [7]: inactive
outcome [8]: inactive
Potency [10]: inactive
outcome [11]: inactive
outcome [12]: inactive
Potency [13]: 8.91 µM (active)
outcome [14]: inactive
Potency [15]: 10 µM (active)
Potency [16]: 6.31 µM (active)

CCOc1ccc(NC(C)=O)cc1
Potency [1]: inactive
outcome [2]: inactive
Potency [3]: inactive
outcome [4]: inactive
outcome [5]: inactive
Potency [6]: inactive
activity change, negative = inhibition ([9]; at 25.7 µM (top of the series)): -1.03% (inactive)
max response [9, 17]: 1.01%
max response [9, 18]: -4.32%

O=C(O)CCC(=O)Nc1ccc(S(=O)(=O)Nc2nccs2)cc1
activity change, negative = inhibition ([9]; at 25.7 µM (top of the series)): 0.767% (inactive)
activity change, negative = inhibition ([9]; at 57.5 µM (top of the series)): 7.18% (inactive)
max response [9, 17]: 5.61% and 16.3%
max response [9, 18]: 3.26% and 28.6%

COc1cc(NS(=O)(=O)c2ccc(N)cc2)ncn1
activity change, negative = inhibition ([9]; at 25.7 µM (top of the series)): 1.08% (inactive)
activity change, negative = inhibition ([9]; at 57.5 µM (top of the series)): 3.4% (inactive)
max response [9, 17]: 0.606% and 6.05%
max response [9, 18]: 1.51% and 9.04%

C/C=C/c1ccc(O)c(OC)c1
Potency [1]: inactive
outcome [2]: inactive
Potency [3]: inactive
outcome [4]: inactive
outcome [5]: inactive
Potency [6]: inactive

CN=C(N)NCCC[C@H](N)C(=O)O
outcome [7]: inactive
outcome [8]: inactive
activity change, negative = inhibition ([9]; at 57.5 µM (top of the series)): 0.0216% (inactive)
max response [9, 17]: -14.9%
max response [9, 18]: -15.5%

Oc1c(Cl)cc(Cl)c(Cl)c1Cc1c(O)c(Cl)cc(Cl)c1Cl
Potency [1]: 15.8 µM (active)
Potency [3]: 39.8 µM (active)
Potency [6]: 31.6 µM (active)
activity change, negative = inhibition ([9]; at 57.5 µM (top of the series)): 7.05% (inactive)
max response [9, 17]: 18%
max response [9, 18]: 27%

COc1ccc(C(=O)c2ccccc2)c(O)c1
Potency [1]: inactive
outcome [2]: inactive
Potency [3]: inactive
outcome [4]: inactive
outcome [5]: inactive
Potency [6]: inactive
